Each structure is given as a SMILES string. A number with no mark means an inactive call. Activity calls are given as the source filed them.

This assay in a line: plasmodial surface anion channel blockers, osmotic lysis – cell-based, P. falciparum Indochina, OD700, 2 h, primary screen (AID 1155).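 Note: lysis reports solute entry through the parasite surface anion channel PSAC.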 As to conditions: P. falciparum Indochina infected erythrocytes, higher = more signal, called active from +8 up or from −8 down.
With `CC(C)(C)OC(=O)CC[C@]1(C(=O)NCCN2CCOCC2)N=C(c2ccc(OCCCO)cc2)O[C@H]1c1ccccc1N=[N+]=[N-]`, the z-score is 29.2 (active). Take `C=CC[C@H](OC(=O)Nc1ccc(OC)cc1)c1ccc(O)c2ccccc12`: the z-score is 0.919. As for `COC(=O)[C@@]1(Cc2ccc(OC)cc2)[C@H]2c3cc(C(=O)N4CCCC4)n(CCc4cc5ccccc5[nH]4)c3C[C@H]2CN1C(=O)c1ccccc1`, the z-score is 0.852. As for `COc1ccc(CCNC(=O)[C@@]2(Sc3ccc(C)cc3)CC(=O)N(Cc3cc(C(F)(F)F)cc(C(F)(F)F)c3)[C@@H]2c2ccc(CO)cc2I)cc1`, the figure is 1.25; as for `COc1ccc(C(O)C2C=CC3C(=O)N(C)C(=O)C3N2N2CCCCC2)cc1` (stereo not drawn), 1.36. Turning to `COc1ccc([Si](C)(C)[C@@H]2[C@@H](CC(=O)N3CCC[C@H]3CO)O[C@]3(C(=O)N(Cc4ccc(N5C(=O)c6cccc7cccc5c67)cc4)c4ccccc43)[C@H]2C)cc1`, the z-score is 1.71. Then `O=C1c2ccccc2[C@@]2(Cc3ccccc3N(C3CC3)C2=O)[C@H](c2ccc(CO)cc2)N1C1CCCCC1`, with -0.0557. Regarding `CCOC(=O)C1=CC[C@@H](c2cc(Cl)ccc2Cl)N(S(=O)(=O)c2ccc(C)cc2)[C@H]1c1ccc(OC)cc1`, the z-score was 1.92. As to `CC=CC(O)C1C=CC2C(=O)N(C)C(=O)C2N1N1CCCCC1` (stereo not drawn), the z-score is 1.18.

On to `C=C(C(=O)CC[C@H](OC(C)=O)c1cccc(OCCO)c1)C(C)C`, for which the z-score was -1.94. For the compound `CC(C)C(=C=CC[C@H](O)c1ccc(OCCO)cc1)C[C@H](O)c1cc(Cl)cc(Cl)c1O`, the z-score is 3.7. Then `COc1ccc(C#Cc2ccc3c(c2)[C@]2(C(=O)N3)[C@H](C(=O)N3CCc4cc(OC)c(OC)cc4C3)[C@H]3C(=O)O[C@H](c4ccccc4)[C@H](c4ccccc4)N3[C@@H]2c2ccc(O)cc2)cc1`, with 0.216. For the compound `CN1C(=O)[C@@]2(CCS(=O)(=O)c3ccccc3)N=C(c3ccc(OCCCO)cc3)O[C@H]2c2ccccc21`, the z-score is 23.3 (active). Regarding `CC[C@H]1C2=C3C(CC[C@H]4C(OCc5ccc(F)cc5C(F)(F)F)OC[C@](C)([C@@H]34)N(C(=O)OC(C)(C)C)C2)C2COC(=O)OCC21` (stereo partly drawn), the z-score is 0.584. Turning to `Cc1ccc(S[C@]2(C(=O)NCc3ccccc3)CC(=O)N(C(C)C)[C@@H]2c2ccc(CO)cc2I)cc1`, the z-score was 1.19. Consider `Cc1ccc(C(C)CC(O)C2C=CC3C(=O)N(c4ccccc4)C(=O)C3N2Nc2ccc(C(C)C)cc2)o1` (stereo not drawn), for which the z-score was 0.871.

On to `COCCOC(=O)N1C(=O)[C@@]2(c3cc(C#Cc4ccc(OC)cc4)ccc31)[C@H](C(=O)NC[C@H](O)c1ccccc1)[C@H]1C(=O)O[C@H](c3ccccc3)[C@H](c3ccccc3)N1[C@@H]2c1ccc(O)cc1`, for which the z-score is 0.702.

Regarding `COCCOC(=O)N1C(=O)[C@@]2(c3cc(C#CC4(O)CCCCCC4)ccc31)[C@H](C(N)=O)[C@H]1C(=O)O[C@H](c3ccccc3)[C@H](c3ccccc3)N1[C@@H]2c1ccc(O)cc1`, the z-score was -0.269. As for `CC1CC/C=C\[C@H]2OC34C=CCN(C(C)C)C(=O)[C@H]3N(CCCCCO)C(=O)[C@@H]4C2C(=O)O1` (stereo partly drawn), the figure is 0.0524. `CCOC(=O)C1=CC[C@@H](c2ccccc2)N(S(=O)(=O)c2ccc(C)cc2)C1`: the z-score is 0.596. Then `CCN(CC)c1ccc(N2CC=CC34O[C@@H]5/C=C\CCC(C)OC(=O)C5[C@H]3C(=O)N(CCO)[C@@H]4C2=O)cc1` (stereo partly drawn), with 0.615; and `C=CCOC(=O)[C@H]1[C@@H]2C(=O)O[C@@H](c3ccccc3)[C@@H](c3ccccc3)N2[C@@H](c2ccc(OCCOC(=O)[C@H]3C[C@H]4C(=O)N[C@@H](CCCC[N+](C)(C)C)C(=O)N4[C@H]3c3cccc(OCCO)c3)cc2)[C@]12C(=O)Nc1ccc(I)cc12`, with 2.53.

With `O=C1C[C@@](C(=O)NCC(F)(F)F)(c2ccc([N+](=O)[O-])cc2)[C@@H](c2ccc(CO)cc2)N1C1CCCCC1`, the z-score is -0.105.
